Compound activity as filed in PubChem BioAssay.
FMDV inh: foot and mouth disease virus antiviral activity; FMDV antiviral cell-based qHTS; 410,000 compounds, 1.2% hits; Potency, µM (doses to about 57.9 µM), inactives show at the top dose activity change, negative = inhibition, most hits filed as inhibitors; calls by dose curve; tested in HEK293T cells; also: read-out not given here; potency is read from the fitted curve at half-maximal effect; nearly all actives have a fitted effect of over 45% in size
Lassa entry inh: Lassa virus entry inhibition | Lassa virus pseudotype entry inhibition, cell reporter | Potency, µM (doses to about 37.9 µM), inactives show top-dose activity change, negative = inhibition, usual class: inhibitors | 300,000 compounds, 1.2% hits; calls by dose curve; tested in HEK293 cells; also: potency is read from the fitted curve at half-maximal effect; nearly all actives have a fitted effect of over 50% in size
MARV entry inh: Marburg virus entry inhibition | Marburg virus pseudotyped entry inhibition, cell reporter | AID 540276 | Potency, µM (series often up to 37.8 µM), inactives show at the highest dose activity change, negative = inhibition, hits mostly inhibitors | 300,000 compounds, 1.8% hits; calls by dose curve; tested in HEK293 cells; also: potency is read from the fitted curve at half-maximal effect
HCMV inh: inhibitors of human cytomegalovirus. HFF cells, HCMV-luciferase reporter, 72 h; stronger effect = lower value. AID 1259415. activity change, negative = inhibition, % at 57.5 µM. 410,000 compounds, 4.5% hits; in the data active = activity change below about -60%; inconclusive = no clear call, values can overlap the other calls; inactive = above about -39%
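Luciferase read-out from HCMV-luciferase-infected HFFs (MOI 1 PFU/cell) 72 h post infection at 37C; compounds added after 16 h cell attachment; activity normalized between buffer-only basal and Salinomycin (10uM) inhibitor controls.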
VACV mCherry inh: inhibitors of vaccinia virus infection (mCherry reporter signal) | 310,000 compounds, 0.63% hits | Potency, µM (highest dose often 36.5 µM), for inactives: top-dose activity change, negative = inhibition, actives largely listed as inhibitors | Vaccinia virus mCherry reporter infection, fluorescence; calls by dose curve; tested in A549 cells; also: potency is read from the fitted curve at half-maximal effect; nearly all actives have a fitted effect of over 35% in size
Vaccinia Venus: inhibitors of vaccinia virus (Venus reporter); Vaccinia virus Venus reporter expression, fluorescence; Potency, µM (series often up to 36.5 µM), without a hit: top-dose activity change, negative = inhibition, most hits filed as inhibitors; 330,000 compounds, 0.46% hits; AID 720580; calls by dose curve; tested in A549 cells; also: potency is read from the fitted curve at half-maximal effect; nearly all actives have a fitted effect of over 30% in size
* hit, by the source's call; [ ] = another dose, or the depositor's remark. A selection: hits, their analogues and other compounds. The true share with any hit is near 6.5%. % is scaled to controls: 0 for no effect and ±100 for the full control effect.

COc1ccc(C2c3c(-c4c(C)cc(C)cc4O)n[nH]c3C(=O)N2Cc2ccco2)cc1 (stereo not given) was read as FMDV inh inconclusive, Lassa entry inh -17.1%[46.1 µM], MARV entry inh inconclusive, HCMV inh inconclusive, VACV mCherry inh -16.7% and Vaccinia Venus -11.1%.
CCOCCc1c(O)nc(SCCOc2ccc(C)c(C)c2)[nH]c1=O was read as FMDV inh -6.9%, Lassa entry inh -5.2%, MARV entry inh 10.5%[46.1 µM], HCMV inh inconclusive, VACV mCherry inh 4.6% and Vaccinia Venus 1.8%.
`Cc1cc(C)cc(OCCn2nnc3ccccc32)c1` gave FMDV inh 45.0% and HCMV inh 33.7.
For COc1cccc(/C=C2\SC(=S)N(CCCC(=O)Nc3ccc(C(=O)O)cc3)C2=O)c1 the results were FMDV inh 20.8%, Lassa entry inh -0.4%[46.1 µM], MARV entry inh -1.5%[46.1 µM], HCMV inh -79.8*, VACV mCherry inh -0.4% and Vaccinia Venus 16.5%.
`CCN(CC(=O)Nc1ccc2c(c1)OCCO2)C(=O)/C=C/c1cccc(C(F)(F)F)c1` gave FMDV inh -12.2% and HCMV inh inconclusive.
`CC(=O)NN=C1CCC(c2ccccc2)CC1` (stereo not given) gave FMDV inh -13.6%, Lassa entry inh 1.0%, MARV entry inh 4.3%, HCMV inh -20.9, VACV mCherry inh -8.4% and Vaccinia Venus -18.9%.
`CCOC(=O)N/N=C1\C[C@@H](O)[C@@H](O)[C@@H]2[C@@H]3C(=O)N(Cc4ccc5c(c4)OCO5)C(=O)[C@@H]3CC[C@@H]12` gave MARV entry inh -22.0%[14.2 µM].
Screening O=C(NC(=S)Nc1ccccc1O)c1cncc(Br)c1 returned FMDV inh 31.5%, Lassa entry inh -22.8%, MARV entry inh -5.3%, HCMV inh inconclusive, VACV mCherry inh 14.1µM* and Vaccinia Venus inconclusive.
CCCC(NC(=S)NCC1CCCO1)C12CC3CC(CC(C3)C1)C2 (stereo not given) was read as FMDV inh -8.9%, HCMV inh -92.5*, VACV mCherry inh inactive and Vaccinia Venus -26.3%.
Screening CCc1nc2ccc(C(=O)NCCCN3CCN(c4ccccc4F)CC3)cc2nc1CC returned FMDV inh 0.0%, Lassa entry inh inconclusive, MARV entry inh 10µM*, HCMV inh 22.7, VACV mCherry inh -3.3% and Vaccinia Venus -19.5%.
O=C(NCc1ccc(Cl)cc1)C1CCN(C(=O)Cc2ccccc2)CC1 was read as FMDV inh -19.0%, Lassa entry inh -4.8%, MARV entry inh 1.4%, HCMV inh -68.5*, VACV mCherry inh -1.5% and Vaccinia Venus -4.9%.
For O=C(CN1C(=O)NC2(CCc3ccccc32)C1=O)Nc1ccc(Br)cc1F (stereo not given) the results were FMDV inh -15.5% and HCMV inh 0.0.
Screening CCCCNC(=S)NC(=O)c1ccc([N+](=O)[O-])cc1 returned FMDV inh 31.0%, Lassa entry inh -9.8%, MARV entry inh inconclusive, HCMV inh -1.2 and Vaccinia Venus -10.7%.
`CCN(CC)c1ccc(Nc2nc(N3CCOCC3)c3ccccc3n2)cc1` gave FMDV inh inconclusive, Lassa entry inh 18.3µM*, MARV entry inh inconclusive and HCMV inh -96.2*.
COC(=O)c1c(C(=O)OC)c2c3cc(OC)c(OC)cc3ccn2c1C(=O)OC was read as Lassa entry inh inconclusive and MARV entry inh 23.4%[14.2 µM].
Screening Cc1ccccc1NC(=O)c1c(C)oc2ccc(O)c(CN3CCC(C)CC3)c12 returned FMDV inh 0.0%, Lassa entry inh inconclusive, MARV entry inh inconclusive, HCMV inh -27.6, VACV mCherry inh -0.9% and Vaccinia Venus -3.8%.
`O=C(NCc1nc(-c2ccc(C(F)(F)F)cc2)no1)Nc1cc(Cl)cc(Cl)c1` gave FMDV inh inconclusive and HCMV inh -96.3*.
`Cc1sc(N/N=C/c2cccnc2)nc1-c1ccccc1` gave FMDV inh inconclusive, Lassa entry inh 2.91µM*, MARV entry inh inconclusive and HCMV inh -65.3*.
